Bioassay records (PubChem BioAssay)
S2 tox – cell viability loss in ATXN counter-screen; S2 cells (HEK-293 line with an ATXN2-luciferase reporter) viability, CellTiter-Fluor protease fluorescence, 24 h; Potency, µM (doses to about 56.7 µM), usual class: cytotoxic; 400,000 compounds, 0.49% hits; AID 651635; further: nearly all actives have a fitted effect of over 40% in size
ATXN2 expr inh – reduces ATXN2 reporter expression in HEK-293 cells; Potency, µM (top dose mostly 57 µM), inactives show at the highest dose activity change, negative = inhibition, actives largely listed as inhibitors; AID 1745845; HEK-293 ATXN2-luciferase reporter, luminescence, 24 h; 360,000 compounds, 0.72% hits; further: on the % scale 0 is the no-effect control and ±100 the full control effect; nearly all actives have a fitted effect of over 55% in size
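qHTS (up to 57 uM final) was run with 24 h compound exposure of reporter cells at 37 °C. Each well was multiplexed: SteadyGlo luminescence measured ATXN2-luciferase expression after a fluorogenic Gly-Phe-AFC viability readout (25 uM final).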
TGFb inhibitor – TGF-b pathway inhibition | HepG2 CAGA-GFP TGF-b/SMAD3 reporter, GFP fluorescence, 18 h; TGF-beta stimulated, 500 pg/mL final | Potency, µM (doses to about 46.1 µM), without a hit: at the top dose activity, negative = inhibition, most hits filed as inhibitors | 410,000 compounds, 1.2% hits; further: on the % scale 0 is the no-effect control and ±100 the full control effect; nearly all actives have a fitted effect of over 65% in size
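Smad-responsive CAGA-GFP expression was quantified in HEPG2 cells exposed to compounds and 500 pg/mL final TGF-beta for 18 h at 37 degrees C; unstimulated wells defined full inhibition.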
HepG2 viability – counter-screen for TGF-b inhibitors: cytotoxicity in HepG2 cells. HepG2 CAGA-GFP viability, ATP luminescence, 18 h. AID 588856. 410,000 compounds, 0.76% hits. Potency, µM (doses to about 46.1 µM), for inactives: top-dose activity change, negative = cytotoxicity, hits mostly cytotoxic
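CellTiter-Glo luminescence gave cytotoxicity after 18 hours at 37 degrees C. The cells were HepG2 CAGA-GFP in 1% FBS DMEM, stimulated with 500 pg/mL TGF-beta after compound addition. %Activity was normalised to no-cell wells (complete cell-killing) and DMSO (no toxicity), and curves were fitted and classified.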
HT1080 IDH1KD tx – HT-1080 IDH1 knockdown cell toxicity (counter line); HT-1080 IDH1 knockdown viability, ATP luminescence, 48 h; 360,000 compounds, 2% hits; Potency, µM (series often up to 46.1 µM), for the others: at the highest dose activity, negative = toxicity, most hits filed as cytotoxic;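 further: 0% = DMSO wells and -100% = cell-free medium wells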
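Using the IDH1-knockdown HT-1080 line run in the same batch and compound series as the NT line, viability after 48 h at 37 °C was determined by CellTiter-Glo luminescence and expressed as % activity.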
HT1080-NT tox – kills 2HG-producing HT-1080-NT fibrosarcoma cells. HT-1080-NT fibrosarcoma viability, CellTiter-Glo ATP luminescence, 48 h. Potency, µM (highest dose often 46.1 µM), inactives show at the top dose activity, negative = less viability, usual class: cytotoxic. AID 686970. 360,000 compounds, 1.6% hits;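 further: NT is the 2HG producing partner of a matched IDH1 knockdown line; 0% = DMSO-treated cells and -100% = media-only wells without cells; nearly all actives have a fitted effect of over 55% in size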
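Compounds were tested in concentration-response format on HT-1080-NT cells for 48 hours at 37 degrees C. Cell viability came from CellTiter-Glo luminescence; curves were classified by r2, response magnitude and activity.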
* hit, by the source's call; i = inactive; ? = inconclusive; · = no result given; ! = a repeat was not active; [ ] = dose if it differs, or a comment. An excerpt weighted towards active compounds, which were near 3.8% of everything screened. The call rests on the fitted dose curve; in most records, active means well fitted curve in the direction sought with a large enough effect; inconclusive means small, poorly fitted or top-dose-only effect, or another doubt; inactive means no such curve, though single readings can be large; an effect the other way counts as inactive or inconclusive. Potency means the concentration at half of the fitted maximal effect.

SMILES	S2 tox	ATXN2 expr inh	TGFb inhibitor	HepG2 viability	HT1080 IDH1KD tx	HT1080-NT tox
Cc1ccc(Nc2nc(-c3ccc(O)c(O)c3)cs2)nc1	i	13%	?	-28%	23µM*	?
COC(=O)c1ccc(Oc2cc(C)nc(Cl)n2)cc1	i	·	33%	12%	14%	-1%
CCOc1ccccc1NC(=O)c1cnn2c(C(F)F)cc(-c3ccccc3)nc12	i	12%	0%	-27%	·	·
O=C(c1cc(COc2cccc3cnccc23)on1)N1CCC(c2ccccc2Cl)C1 (stereo not given)	?	·	20µM*	-35%	-21%	?
COC(=O)C1CCN(Cc2ccc3c(c2)CN(C(=O)c2cc4ccccc4n2C)CCO3)CC1	i	·	·	·	·	·
CC1(C)Cc2c(sc3ncnc(NNC(=S)NCc4ccccc4)c23)CO1	?	·	?	-15%	1.8µM*	?
CC(C)N(Cc1nc(COc2ccccc2)no1)Cc1nccn1C	i	·	-8%	-13%	-2%	-4%
COc1ccc(-c2cc(-c3ccc(C)cc3)n[nH]2)c(O)c1	?	·	?	-39%	?	3%
COCC(=O)Nc1cc(C(=O)N2CCN(c3ccccc3)CC2C)c2c(c1)nc(-c1ccncc1)n2C (stereo not given)	i	·	·	·	·	·
CCCCCCSc1cc(-c2nc3ccc(C)cn3c2NCCCC)ccc1OC	14µM*	0%	?	-57%	-6%	-8%
CN(C)CCCNc1nccc(N2CCN(C)CC2)n1	·	·	-1%	-29%	·	·
COc1ccc(CN=Cc2[nH]c3ccc(Br)c(Cl)c3c2O)cc1	i	-31%	-17%	-40%	10µM*	?
CC(O)[C@H]1CN=C(N)N1CCc1cc(C(F)(F)F)cc(C(F)(F)F)c1 (stereo not given in full)	i	8%	3%	-8%	2%	-3%
C=CCN(CC=C)C(=S)NC(=O)c1ccc(OC)c(Br)c1	?	?	-27%	-14%	3.2µM*	?
COc1ccc(CN2CCC3(CCC(CNC(=O)C4CCCO4)O3)CC2)c(C)c1C (stereo not given)	i	·	·	·	·	·
Cc1cc(C(=O)CCl)c(C)n1-c1c(C)n(C)n(-c2ccccc2)c1=O	?	11%	?	-48%	?	23µM*
O=C(Nc1nc2cc3c(cc2s1)OCCO3)c1ccco1	?	8.9µM*	8%	-64%	?	?
CC(=O)NC(c1ccc2ccccc2c1)c1ccc2cccnc2c1O (stereo not given)	i	2.8µM*	?	-11%	?	?
CC(C)N(Cc1cn[nH]c1-c1ccc(-c2ccccc2)cc1)Cc1nccn1C	?	?	?	-14%	21µM*	15µM*
CC(C)CN1CCN(C(=O)COC(=O)c2ccc(S(C)(=O)=O)c([N+](=O)[O-])c2)CC1	32µM*	-27%	4.5µM*	4.5µM*	·	·
O=[N+]([O-])c1ccc(NN=Cc2ccccc2O)nc1	·	?	?	-59%	7.3µM*	?
COc1ccc(-n2nnnc2S(=O)(=O)CC(=O)N2CCCCC2)cc1	10µM*	13µM*	?	13µM*	21µM*	21µM*
CCOC(=O)N1CCN(CCC(=O)c2ccc(OC)cc2)CC1	?	·	11µM*	-100%	-8%	-14%
Cc1nc(Nc2cnc(/C=C/c3cc(C(=O)Nc4cccc(C(F)(F)F)c4)ccc3C)cn2)cc(N2CCNCC2)n1	i	16µM*	?	-106%	?	?
CC[C@H](C)C(=O)O[C@H]1CCC=C2C=C[C@H](C)[C@H](CC[C@@H]3C[C@@H](O)CC(=O)O3)[C@H]21	i	-8%	108%	-41%	7.3µM*	4.1µM*
SMILES	S2 tox	ATXN2 expr inh	TGFb inhibitor	HepG2 viability	HT1080 IDH1KD tx	HT1080-NT tox
CCOc1ccc(-n2c(SCC(=O)Nc3ccc(CC)cc3)nc3n[nH]c(C)c3c2=N)cc1	?	-31%	?	-54%	18µM*	?
COc1ccc(NC(=O)c2c(NCc3ccc(N(C)C)cc3)sc3c2CCC3)cc1	i	0%	-12%	-25%	·	·
Cn1c(-c2ccccc2)cc2ccccc21	i	24%	-24%	-27%	8%	-1%
CSC1=C(C#N)C(c2ccc(Cl)cc2)C2=C(CC(C)(C)CC2=O)N1 (stereo not given)	?	-21%	11µM*	4%	8.2µM*	-29%
Cc1cc2[nH]c3c4ccccc4nc(C)c3c2cc1C	·	?	13µM*	18µM*	?	15µM*
O=C(N/N=C/c1ccccn1)c1cccc([N+](=O)[O-])c1	i	?	-30%	-26%	?	-24%
CCOC(=O)C1=C(CN2CCN(c3ccccc3F)CC2)NC(=O)NC1c1ccc(Cl)cc1 (stereo not given)	i	8%	-9%	-7%	·	·
C[C@@H]1CC[C@]2(C(=O)O)CC[C@]3(C)C(=CCC4[C@]56CC[C@@](O)(OC5)C(C)(C)C6CC[C@]43C)C2[C@H]1C (stereo not given in full)	25µM*	?	?	-34%	?	?
c1cc2c3c(cccc3c1)NC1(CCC3(CC1)Nc1cccc4cccc(c14)N3)N2	·	·	?	-1%	?	21µM*
COc1ccc(CN2CC[C@H]3C=CC[C@@H](C(=O)Nc4nccs4)[C@H]3C2=O)cc1OC	·	·	21%	47%	·	·
CCc1nnc(N/N=C/c2ccccc2Cl)n1N	i	10%	11µM*	13µM*	16µM*	?
Cc1ccnc(NC(=O)c2ccccc2NC(=O)c2ccc(Cl)cc2Cl)c1	·	·	?	-1%	4.6µM*	2.9µM*
CC(C)(C)c1ccc2c(c1)OC(C(=O)N/N=C\c1ccc[nH]1)CO2 (stereo not given)	i	?	-7%	-29%	3.7µM*	?
COc1cc(/C=C(\C#N)C(=O)NCC2CCCO2)ccc1OCC(N)=O (stereo not given)	i	-12%	-3%	10µM*	20%	-4%
Cc1ccn2c(NCc3ccccc3)c(-c3cccc(SC4CCCCC4)c3)nc2c1	?	?	13µM*	-53%	?	?
CCOC(=O)C1(CCOc2ccccc2)CCN(Cc2ccc(OC)c(O)c2)CC1	i	-14%	-10%	-37%	0%	11%
O=C(c1ccc2c3n(nc2c1)-c1ccccc1CO3)N1CCOCC1	i	14%	-9%	7.9µM*	23µM*	8.2µM*
O=C(Nc1ccc([N+](=O)[O-])cc1)Nc1ccc([N+](=O)[O-])cc1	i	-12%	·	·	·	·
CN(C)CCCNC(=O)c1cc2sc3ccccc3c2s1	·	-33%	0%	20µM*	18µM*	18µM*
c1ccc(-c2c[n+]3c(n2-c2ccccc2)SCC3)cc1	i	-17%	-8%	19%	?	-3%
